# Test results: PubChem BioAssay AID1508601 (ICCB-Longwood Screening Facility, Harvard Medical School, 2020)
# In all, about 5,700 compounds went through this assay and about 85 (1%) were called active. No stated cut-off is given here; in the data, active means p53-positive nuclei above about 36% (passing the limit was not always enough); inactive means the rest. The list comes from a sample in which actives are over-represented; it also holds similar structures and randomly drawn compounds. Peptide text beside a SMILES is read from it.
# Experiments:
# [1] = p53 stabilisation in HPV-positive human cells, imaging, p53-positive nuclei imaging, 24 h, 48 h (AID 1508601); conditions: 24/48 h
# [2] = target: Cellular tumor antigen p53 (Homo sapiens) (UniProt P04637); experiment: as above; conditions: 24/48 h, stronger effect = higher value
# Cellular tumor antigen p53 (Homo sapiens), sequence (P04637 whole entry, looked up): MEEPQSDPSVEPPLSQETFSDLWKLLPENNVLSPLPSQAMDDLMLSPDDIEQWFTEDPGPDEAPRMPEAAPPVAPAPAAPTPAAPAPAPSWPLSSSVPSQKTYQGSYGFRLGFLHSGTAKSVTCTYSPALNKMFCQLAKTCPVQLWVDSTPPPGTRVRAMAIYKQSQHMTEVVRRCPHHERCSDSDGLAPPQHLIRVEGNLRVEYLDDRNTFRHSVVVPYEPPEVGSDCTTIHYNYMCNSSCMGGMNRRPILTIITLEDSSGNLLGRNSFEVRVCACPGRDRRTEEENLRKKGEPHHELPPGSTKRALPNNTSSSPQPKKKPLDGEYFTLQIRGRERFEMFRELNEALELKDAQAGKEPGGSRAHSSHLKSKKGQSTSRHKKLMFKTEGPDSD
# [3] = measured here: cell number at 24 h, Library stock concentration: 3.33 mM
# [4] = measured here: cell number at 48 h, Library stock concentration: 3.33 mM
# [5] = Library stock concentration: 3.33 mM
# [6] = measured here: p53 positive nuclei at 24 h, Library stock concentration: 3.33 mM
# [7] = measured here: cell number at 24 h, Library stock concentration: 80 uM
# [8] = measured here: cell number at 24 h, Library stock concentration: 400 uM
# [9] = measured here: cell number at 24 h, Library stock concentration: 2 mM
# [10] = measured here: cell number at 24 h, Library stock concentration: 10 mM
# [11] = measured here: cell number at 48 h, Library stock concentration: 80 uM
# [12] = measured here: cell number at 48 h, Library stock concentration: 400 uM
# [13] = measured here: cell number at 48 h, Library stock concentration: 2 mM
# [14] = measured here: cell number at 48 h, Library stock concentration: 10 mM
# [15] = Library stock concentration: 80 uM
# [16] = Library stock concentration: 400 uM
# [17] = Library stock concentration: 2 mM
# [18] = Library stock concentration: 10 mM
# [19] = measured here: p53 positive nuclei at 24 h, Library stock concentration: 80 uM
# [20] = measured here: p53 positive nuclei at 24 h, Library stock concentration: 400 uM
# [21] = measured here: p53 positive nuclei at 24 h, Library stock concentration: 2 mM
# [22] = measured here: p53 positive nuclei at 24 h, Library stock concentration: 10 mM
smiles,measurement,setting,value
COc1ccc(CC(NC(=O)C(C)NC(=O)CN2CCOCC2)C(=O)NC(Cc2ccccc2)C(=O)[C@]2(C)CO2)cc1 (some centres undefined),"nuclei count, normalised",[1]; [3],46%
same,"nuclei count, normalised",[1]; [4],38.7%
same,"p53-positive nuclei, normalised",[2]; [5],106% (active)
same,"p53-positive nuclei, normalised",[2]; [6],126%
CC(C)C(N)C(=O)NC(Cc1ccccc1)C(=O)O (centres undefined),"nuclei count, normalised",[1]; [7],118%
same,"nuclei count, normalised",[1]; [8],113%
same,"nuclei count, normalised",[1]; [9],112%
same,"nuclei count, normalised",[1]; [10],113%
same,"nuclei count, normalised",[1]; [11],107%
same,"nuclei count, normalised",[1]; [12],100%
same,"nuclei count, normalised",[1]; [13],103%
same,"nuclei count, normalised",[1]; [14],102%
same,"p53-positive nuclei, normalised",[2]; [15],-0.188% (inactive)
same,"p53-positive nuclei, normalised",[2]; [16],0.0868% (inactive)
same,"p53-positive nuclei, normalised",[2]; [17],-0.0686% (inactive)
same,"p53-positive nuclei, normalised",[2]; [18],-0.0304% (inactive)
same,"p53-positive nuclei, normalised",[2]; [19],-0.0726%
same,"p53-positive nuclei, normalised",[2]; [20],-0.0759%
same,"p53-positive nuclei, normalised",[2]; [21],0.0367%
same,"p53-positive nuclei, normalised",[2]; [22],-0.118%
CC(C)CC(NC(=O)C(CCc1ccccc1)NC(=O)CN1CCOCC1)C(=O)NC(Cc1ccccc1)C(=O)NC(CC(C)C)C(=O)[C@@]1(C)CO1 (some centres undefined),"nuclei count, normalised",[1]; [3],36.4%
same,"nuclei count, normalised",[1]; [4],30.5%
same,"p53-positive nuclei, normalised",[2]; [5],104% (active)
same,"p53-positive nuclei, normalised",[2]; [6],117%
CC(C)CC(CC(=O)NO)C(=O)NC(Cc1ccc2ccccc2c1)C(=O)NC(C)C(=O)NCCN (centres undefined),"nuclei count, normalised",[1]; [3],109%
same,"nuclei count, normalised",[1]; [4],104%
same,"p53-positive nuclei, normalised",[2]; [5],0.0444% (inactive)
same,"p53-positive nuclei, normalised",[2]; [6],-0.208%
COCC(NC(=O)c1cnc(C)s1)C(=O)NC(COC)C(=O)NC(Cc1ccccc1)C(=O)C1(C)CO1 (centres undefined),"nuclei count, normalised",[1]; [3],50.4%
same,"nuclei count, normalised",[1]; [4],40.7%
same,"p53-positive nuclei, normalised",[2]; [5],96.5% (active)
same,"p53-positive nuclei, normalised",[2]; [6],116%
CC(C)CC(C(=O)NC(Cc1ccc(OCc2ccccc2)cc1)C(=O)NC(C)(C)C)N(C)Cc1ccc(C(C)(C)C)cc1 (centres undefined),"nuclei count, normalised",[1]; [7],108%
same,"nuclei count, normalised",[1]; [8],108%
same,"nuclei count, normalised",[1]; [9],110%
same,"nuclei count, normalised",[1]; [10],113%
same,"nuclei count, normalised",[1]; [11],103%
same,"nuclei count, normalised",[1]; [12],105%
same,"nuclei count, normalised",[1]; [13],103%
same,"nuclei count, normalised",[1]; [14],109%
same,"p53-positive nuclei, normalised",[2]; [15],0.116% (inactive)
same,"p53-positive nuclei, normalised",[2]; [16],-0.221% (inactive)
same,"p53-positive nuclei, normalised",[2]; [17],0.074% (inactive)
same,"p53-positive nuclei, normalised",[2]; [18],-0.262% (inactive)
same,"p53-positive nuclei, normalised",[2]; [19],-0.0604%
same,"p53-positive nuclei, normalised",[2]; [20],-0.22%
same,"p53-positive nuclei, normalised",[2]; [21],-0.108%
same,"p53-positive nuclei, normalised",[2]; [22],-0.169%
COc1ccc(CC(NC(=O)C(C)NC(=O)CN2CCOCC2)C(=O)NC(Cc2ccccc2)C(=O)[C@@]2(C)CO2)cc1 (some centres undefined),"nuclei count, normalised","[1]; measured here: cell number at 24 h, Library stock concentration: 46 uM",107%
same,"nuclei count, normalised","[1]; measured here: cell number at 24 h, Library stock concentration: 278 uM",109%
same,"nuclei count, normalised","[1]; measured here: cell number at 24 h, Library stock concentration: 1.67 mM",57.1%
same,"nuclei count, normalised",[1]; [10],52.6%
same,"nuclei count, normalised","[1]; measured here: cell number at 48 h, Library stock concentration: 46 uM",113%
same,"nuclei count, normalised","[1]; measured here: cell number at 48 h, Library stock concentration: 278 uM",113%
same,"nuclei count, normalised","[1]; measured here: cell number at 48 h, Library stock concentration: 1.67 mM",43.8%
same,"nuclei count, normalised",[1]; [14],39.6%
same,"p53-positive nuclei, normalised",[2]; Library stock concentration: 46 uM,-0.326% (inactive)
same,"p53-positive nuclei, normalised",[2]; Library stock concentration: 278 uM,0.734% (inactive)
same,"p53-positive nuclei, normalised",[2]; Library stock concentration: 1.67 mM,103% (active)
same,"p53-positive nuclei, normalised",[2]; [18],102% (active)
same,"p53-positive nuclei, normalised","[2]; measured here: p53 positive nuclei at 24 h, Library stock concentration: 46 uM",-0.151%
same,"p53-positive nuclei, normalised","[2]; measured here: p53 positive nuclei at 24 h, Library stock concentration: 278 uM",0.483%
same,"p53-positive nuclei, normalised","[2]; measured here: p53 positive nuclei at 24 h, Library stock concentration: 1.67 mM",146%
same,"p53-positive nuclei, normalised",[2]; [22],144%
COC(=O)[C@H](Cc1ccccc1)NC(=O)[C@@H](N)CC(=O)O (H-Asp-Phe-OMe),"nuclei count, normalised","[1]; measured here: cell number at 24 h, concentration not given here",91.1%
same,"nuclei count, normalised","[1]; measured here: cell number at 48 h, concentration not given here",92%
same,"p53-positive nuclei, normalised",[2]; concentration not given here,-0.024% (inactive)
same,"p53-positive nuclei, normalised","[2]; measured here: p53 positive nuclei at 24 h, concentration not given here",-0.251%
CSCCC(NC=O)C(=O)NC(CC(C)C)C(=O)NC(Cc1ccccc1)C(=O)O (centres undefined),"nuclei count, normalised",[1]; [7],96%
same,"nuclei count, normalised",[1]; [8],92.8%
same,"nuclei count, normalised",[1]; [9],99%
same,"nuclei count, normalised",[1]; [10],101%
same,"nuclei count, normalised",[1]; [11],97.1%
same,"nuclei count, normalised",[1]; [12],91.9%
same,"nuclei count, normalised",[1]; [13],96.7%
same,"nuclei count, normalised",[1]; [14],99.8%
same,"p53-positive nuclei, normalised",[2]; [15],-0.172% (inactive)
same,"p53-positive nuclei, normalised",[2]; [16],-0.159% (inactive)
same,"p53-positive nuclei, normalised",[2]; [17],-0.166% (inactive)
same,"p53-positive nuclei, normalised",[2]; [18],-0.212% (inactive)
same,"p53-positive nuclei, normalised",[2]; [19],-0.106%
same,"p53-positive nuclei, normalised",[2]; [20],-0.0972%
same,"p53-positive nuclei, normalised",[2]; [21],-0.166%
same,"p53-positive nuclei, normalised",[2]; [22],-0.105%
